Bioassay records from PubChem BioAssay.
Rows were chosen to be rich in hits. Some 3.5% of all compounds tested hit in one or more screens of this group.
GPR151 ag – human GPR151 activation; Q8TDV0; PathHunter beta-arrestin GPR151 cells, luminescence; activation, % at 11.2 µM; 650,000 compounds, 1% hits; in the data active means activation above about 4.9%;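 further: 0% = median of compound wells and 100% = cells with positive control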
TEAD-YAP block – TEAD-YAP interaction inhibition; HEK-TIYL cells, TEAD-Gal4/YAP UAS-luciferase luminescence; 640,000 compounds, 1.4% hits; inhibition, % at 9.12 µM; in the data active means inhibition above about 32%;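 further: 0% = median of test compound wells and 100% = reference inhibitor wells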
FBW7 act – human FBW7 E3 ligase activation, primary screen. Q969H0. AlphaScreen FBW7–phospho-cyclin E peptide binding, activator screen. normalized activity (activation), % at 26.1 µM. 650,000 compounds, 0.13% hits. AID 1259310; in the data active means normalized activity above about 1.9%;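 further: purified mutant Fbw7 with reduced substrate affinity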
Target sequence (Q969H0 whole entry, looked up): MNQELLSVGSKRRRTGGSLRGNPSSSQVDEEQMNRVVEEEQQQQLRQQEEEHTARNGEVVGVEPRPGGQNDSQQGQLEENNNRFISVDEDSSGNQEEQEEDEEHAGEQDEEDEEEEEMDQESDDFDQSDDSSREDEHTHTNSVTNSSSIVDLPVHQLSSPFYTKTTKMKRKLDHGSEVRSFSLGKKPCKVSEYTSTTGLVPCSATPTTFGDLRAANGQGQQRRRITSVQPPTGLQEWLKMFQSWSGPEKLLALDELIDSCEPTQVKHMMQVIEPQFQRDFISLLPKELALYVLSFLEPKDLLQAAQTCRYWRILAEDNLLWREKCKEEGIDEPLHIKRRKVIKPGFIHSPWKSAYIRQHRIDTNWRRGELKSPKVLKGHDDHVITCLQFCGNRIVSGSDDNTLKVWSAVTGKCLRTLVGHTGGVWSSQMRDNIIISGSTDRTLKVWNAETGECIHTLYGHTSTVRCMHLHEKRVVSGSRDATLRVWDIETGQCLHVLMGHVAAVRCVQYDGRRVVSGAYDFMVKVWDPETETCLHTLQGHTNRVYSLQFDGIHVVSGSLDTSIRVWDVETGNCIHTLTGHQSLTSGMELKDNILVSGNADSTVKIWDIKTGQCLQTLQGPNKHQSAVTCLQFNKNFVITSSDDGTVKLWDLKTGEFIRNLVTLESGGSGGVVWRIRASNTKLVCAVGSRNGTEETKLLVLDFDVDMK
MITF inh – inhibitors of human MITF. O75030. AlphaScreen MITF homodimerization, bead proximity signal. inhibition, % at 2.6 µM. 650,000 compounds, 0.91% hits; in the data active means inhibition above about 50%;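 further: 0% = vehicle wells with protein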
MITF inh conf – human MITF inhibition, confirmation; AlphaScreen MITF homodimerization, biotin/His-MITF beads; 4,700 compounds, 16% hits; shares compounds with MITF inh; inhibition, % at 2.6 µM;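 active means inhibition above a cutoff derived from the DMSO control wells, cut at about 28% in these data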;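 further: 0% = MITF dimer wells with DMSO only; inhibitors lower the bead chemiluminescence by keeping MITF from dimerizing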
AlphaScreen intf2 – AlphaScreen optical interference, counter-screen. shares compounds with MITF inh. 4,700 compounds, 7.6% hits. inhibition, % at 2.6 µM. LysRS AlphaScreen counterscreen, signal interference, triplicate;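 active means inhibition above a cutoff derived from the DMSO control wells, cut at about 30% in these data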
An asterisk follows results filed as active; ! = not confirmed by another sample.

SMILES	GPR151 ag	TEAD-YAP block	FBW7 act	MITF inh	others
O=C1N=c2ccc([N+](=O)[O-])cc2=C1c1sc(NS(=O)(=O)c2ccccc2)nc1O	0.0	8.0	-0.3	64.2*!	MITF inh conf=11.1;AlphaScreen intf2=23.1
Cc1cc(C)cc(NC(=O)C2C3C=CC4(O3)C2C(=O)N(CC2COc3ccccc3O2)C4C(=O)NC2CCCCC2)c1 (stereo not drawn)	1.4	-5.3	-0.1	1.5
Cc1ccccc1NC(=O)N1CCN(CC(=O)c2ccco2)CC1	-0.7	-11.3	0.2	54.2*	MITF inh conf=9.6;AlphaScreen intf2=22.3
O=C(c1cccnc1)N1CCN(Cc2cccc(Br)c2)CC1	3.3	1.3	-0.2	65.1*	MITF inh conf=4.5;AlphaScreen intf2=15.0
Cc1cc(C(=O)N/N=C/c2c(O)ccc3ccccc23)n[nH]1	-0.1	15.4	-0.8	14.2
O=C(CC1C(=O)NCCN1C/C=C/c1ccccc1)NCCCc1cccnc1 (stereo not drawn)	0.1	0.6	0.1	64.3*	MITF inh conf=4.3;AlphaScreen intf2=2.8
COc1ccc(CN2CCN(C3CC4CCC3C4)CC2)cc1OC (stereo not drawn)	-0.1	13.8	-0.4	63.5*	MITF inh conf=-15.8;AlphaScreen intf2=-0.2
Cc1nn(C)c(C)c1CCC(=O)N1CCN(c2ncccn2)CC1	-0.8	-1.7	-0.1	71.9*	MITF inh conf=9.2;AlphaScreen intf2=13.9
COc1cccc(CN2CCN(C3CCCC3)CC2)c1	0.7	-3.9	0.1	64.9*	MITF inh conf=-7.2;AlphaScreen intf2=-2.8
CCN1CCN(CCOc2c(OC)cccc2OC)CC1	0.9	1.1	0.0	82.0*	MITF inh conf=7.4;AlphaScreen intf2=15.7
CCSc1nc2c(c(=O)[nH]1)C(c1ccc(O)c(OC)c1)C1=C(CCCC1=O)N2 (stereo not drawn)	-1.1	0.6	0.2	60.5*	MITF inh conf=0.0;AlphaScreen intf2=7.9
COc1ccc(/C=C2N=C(/C=C/c3ccc(Cl)cc3)OC/2=O)cc1OC	1.0	3.9	0.0	12.1
CCOC(=O)c1ccc2ncc(C(=O)OCC)c(NCCO)c2c1	-0.4	-0.4	0.1	-11.8
Cc1ccc(C(=O)Nc2ccc(Cl)cc2)cc1S(=O)(=O)N1CCOCC1	-0.2	-9.3	-0.1	-6.9
O=C(NCCN1CCOCC1)c1cnc(NCc2ccc3c(c2)OCO3)s1	0.4	2.9	-0.1	12.1
Cc1cc(Nc2c(-c3ccc4c(c3)OCC(=O)N4)c(=O)c2=O)ccc1Br	-1.0	-11.4	0.5	5.8
COc1ccc2c(c1)CC(c1nc3ccc(-c4cn[nH]c4)cc3[nH]1)NC2 (stereo not drawn)	0.4	25.2	0.0	25.5
C=CCNC(=O)C(Cc1ccc([N+](=O)[O-])cc1)N1C(=O)c2ccccc2C1=O (stereo not drawn)	0.5	7.0	-0.1	-1.1
CC1CCCC(N2CCN(Cc3ccc4c(c3)OCO4)CC2)C1 (stereo not drawn)	-1.0	-16.5	0.7	67.7*	MITF inh conf=-1.1;AlphaScreen intf2=0.0
O=C(CN1CCN(C(=O)NCc2cccs2)CC1)c1ccco1	-0.8	5.2	0.1	57.5*	MITF inh conf=9.0;AlphaScreen intf2=27.7
CCC(Sc1nc2ccsc2c(=O)n1CCC(C)C)C(=O)Nc1ccc2c(c1)OCO2 (stereo not drawn)	-1.2	-0.6	0.1	-4.3
OC(CNCCCn1ccnc1)COc1ccccc1 (stereo not drawn)	-0.3	4.4	-0.2	75.1*	MITF inh conf=6.5;AlphaScreen intf2=17.4
C=CCNC(=S)N1CCNC(=O)C1CC(=O)Nc1ccc(OCC)cc1 (stereo not drawn)	0.2	-6.2	-0.1	-0.3
CC(c1ccccc1)C1CC(=O)N(c2ccc(Cl)cc2)C1=O (stereo not drawn)	0.7	1.8	0.3	12.3
c1ccc(CN2CCC(NCc3ccc(-n4ccnc4)cc3)CC2)cc1	2.6	2.5	0.1	51.5*	MITF inh conf=11.4;AlphaScreen intf2=16.7
SMILES	GPR151 ag	TEAD-YAP block	FBW7 act	MITF inh	others
Cc1cccc(NC(c2cccnc2)c2ccc3ccc(C)nc3c2O)n1 (stereo not drawn)	1.5	22.2	-0.2	13.8
Cc1ccc(C2CC(C(F)(F)F)n3ncc(C(=O)N4CCN(c5cccc(Cl)c5)CC4)c3N2)cc1 (stereo not drawn)	2.5	6.0	0.0	16.8
CCN1CCN(CCOCCOc2ccccc2-c2ccccc2)CC1	-0.4	4.4	0.0	63.8*	MITF inh conf=8.0;AlphaScreen intf2=17.1
CSc1ccc(CN2CCN(CC3CC4C=CC3C4)CC2)cc1 (stereo not drawn)	0.2	0.6	-0.2	62.2*	MITF inh conf=-2.6;AlphaScreen intf2=3.6
O=C1CC(c2ccccc2)Sc2nc3ccccc3n21 (stereo not drawn)	0.8	-33.2	0.2	4.6
O=C(NCCC1=CCCCC1)c1cccnc1SCc1cccc(Br)c1	0.7	-3.4	-0.1	5.2
CCc1ccccc1NC(=O)c1ccc(N2CCCCCC2)c([N+](=O)[O-])c1	-1.8	0.7	0.0	-9.1
O=C(NC1CC1)c1ccc(-c2cnc3c(NCc4ccc(F)cc4)nccn23)cc1	2.3	-0.1	0.7	20.3
c1ccc(OCCN2CCOCC2)cc1	-1.8	2.5	-0.1	54.1*	MITF inh conf=-0.1;AlphaScreen intf2=9.6
c1ccc(-c2ccc(OCCCN3CCNCC3)cc2)cc1	0.0	-52.7	-0.3	-16.3
Cc1ccccc1CN1CCN(C(=O)c2cccc(Cl)c2)CC1	0.7	-6.4	0.8	62.8*	MITF inh conf=7.4;AlphaScreen intf2=11.9
Cc1cc2nc(C3CCN(Cc4nnnn4Cc4cccs4)CC3)[nH]c2cc1C	1.4	-3.0	-0.2	55.2*	MITF inh conf=3.7;AlphaScreen intf2=13.6
COc1cccc(CN2CCN(C3CCC(C)CC3)CC2)c1 (stereo not drawn)	0.3	-8.2	-0.1	70.4*	MITF inh conf=-4.5;AlphaScreen intf2=-1.9
c1ccc(-c2ccc(OCCN3CCNCC3)cc2)cc1	-2.5	-21.6	0.2	55.5*	MITF inh conf=-9.0;AlphaScreen intf2=-2.5
Cn1cc(CC(=O)N2CCN(c3ccc(-c4ccccn4)nn3)CC2)c2ccccc21	-2.5	41.9*	-1.4	121.7*	MITF inh conf=107.5*;AlphaScreen intf2=100.6*
COc1cc(C(=O)N(c2cccc(Cl)c2)C2C=CS(=O)(=O)C2)cc(OC)c1OC (stereo not drawn)	-0.2	8.8	0.1	10.1
O=C(c1ccc(-c2cnn(-c3ccc(Cl)cc3)c2)nc1)N1CCOCC1	-1.9	9.6	0.8	57.7*	MITF inh conf=9.3;AlphaScreen intf2=16.0
CCOc1ccccc1CN1CCC(C(=O)NCc2ccc(C)cc2)CC1	-0.2	5.2	-0.1	21.1
O=C(c1cccc(F)c1)N1CCN(Cc2ccccc2C(F)(F)F)CC1	0.1	-1.0	-0.1	53.1*	MITF inh conf=-15.8;AlphaScreen intf2=-2.1
CC(=O)NC1(c2ccc(F)cc2)CCN(CC(=O)NC(C)C)CC1	-0.3	0.8	0.1	-2.1
O=C(NC1CCCC1)c1ccc(N2CCCCC2)c([N+](=O)[O-])c1	0.9	-30.2	-0.3	12.9
Cc1cc(=O)[nH]c(N=Nc2c(O)[nH]c3ccccc23)n1	-0.5	-30.1	-0.1	-7.2
CCOC(=O)C1=C(N)Oc2cc(C)oc(=O)c2C1c1ccc(Cl)cc1Cl (stereo not drawn)	-0.1	2.1	-0.2	-3.2
O=C(CC1Nc2c3ccccc3nc(=S)n2C1=O)NCc1ccc2c(c1)OCO2 (stereo not drawn)	0.3	-8.7	-0.1	5.6
c1coc(CN2CCN(C3CCCCC3)CC2)c1	0.0	-1.9	0.1	64.0*	MITF inh conf=7.0;AlphaScreen intf2=2.1
COC(=O)[C@@H]1CCCN1Cc1ccc2c(c1)CN(Cc1ccccc1)CCO2	-1.1	-3.0	-0.2	-7.3
COc1ccc(-c2ncc3ccccn23)cc1OC	0.1	-48.7	-0.2	70.0*	MITF inh conf=22.2;AlphaScreen intf2=36.2*
CCc1ccc(CN2CCN(S(C)(=O)=O)CC2)cc1	0.7	15.9	0.1	41.1
CN(C)CC(C)(C)CNCC(=O)Nc1ccc(F)c(F)c1F	-0.4	0.8	0.1	69.8*	MITF inh conf=0.8;AlphaScreen intf2=-2.0
